Screening data deposited in PubChem BioAssay by several laboratories.
A selection: hits, their analogues and other compounds. The true share with any hit is near 3.8%.
tim10-1 inh: tim10-1 yeast growth inhibition; AID 463190; S. cerevisiae tim10-1 ts strain growth, BacTiter-Glo, 24 h; inhibition, % at 20 µM; actives 2.2% (n = 330,000);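 active = inhibition of at least 40%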;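 note: mutant grown at 25 °C; 0% = DMSO wells with yeast and 100% = wells holding no yeast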
TIM10 inh: TIM10 yeast growth inhibition | inhibition, % at 10 µM | S. cerevisiae TIM10 strain growth, BacTiter-Glo luminescence, 24 h | AID 463195 | actives 1.4% (n = 330,000);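 active = inhibition of 40% or more at the single tested concentration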;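 note: wild-type TIM10 isogenic control strain grown at permissive 25 °C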
Yeast superoxide: caloric restriction mimetics inhibiting age-related superoxide in yeast; superoxide response (% of plate mean), % at 10 µM; actives 0.18% (n = 330,000); S. cerevisiae aged cells, superoxide DHE fluorescence; stronger effect = lower value;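 active = superoxide response under a set limit, about three screen SD below normal, cut at about 65% in these data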;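 note: yeast aged for seven days with compound at 30 °C before DHE staining; 100% = average MFI of all compound-treated wells on the plate with controls excluded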
NLRP3 yeast inh: NALP3 inhibition in yeast; Yeast reconstituted NLRP3/ASC/caspase-1, beta-gal luminescence, 24 h; actives 0.39% (n = 330,000); inhibition, % at 10 µM; AID 2825;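 active = inhibition of 50% or more; inactive = inhibition below 50%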;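 note: plate controls were induced DMSO wells for no effect and uninduced yeast grown without galactose for full effect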
tim23-1 inh: inhibits growth of tim23-1 mutant yeast; S. cerevisiae tim23-1 growth, BacTiter-Glo luminescence, 24 h; inhibition, % at 20 µM; actives 1.3% (n = 330,000);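 active = growth inhibition of the mutant yeast at or above 50%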;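 note: temperature-sensitive mutant grown at 25 °C; plate controls were DMSO-treated mutant yeast for no effect and medium wells lacking yeast for full effect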
tim10-1 confirm: confirmation of tim10-1 mutant yeast growth inhibitors; shares compounds with tim10-1 inh; S. cerevisiae tim10-1 ts strain growth, BacTiter-Glo, 24 h; inhibition, % at 20 µM; actives 56% (n = 7,400); AID 463213;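 active = inhibition of yeast growth at or above a set limit in either of two repeat tests at 20 µM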;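 note: tim10-1 mutant grown at permissive 25 °C to find synthetic lethal compounds; 0% = DMSO yeast wells and 100% = medium wells without yeast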
TIM10 conf: TIM10 yeast growth inhibition, confirmed; S. cerevisiae tim10 strain growth, BacTiter-Glo luminescence, 24 h; inhibition, % at 10 µM; actives 63% (n = 4,600); AID 463215; shares compounds with TIM10 inh;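 active = inhibition of yeast growth at or above a set limit in either of two replicates at 10 µM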;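 note: this counterscreen used the strain with wild-type TIM10; 0% = yeast with DMSO and 100% = medium wells lacking yeast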
The depositor's hits bear a star; . = no result given.

SMILES	tim10-1 inh	TIM10 inh	Yeast superoxide	NLRP3 yeast inh	tim23-1 inh	tim10-1 confirm	TIM10 conf
CCCCCCCN1CCC(=O)N([C@H](CO)CC(C)C)CC1	5	9	101	5	8	.	.
CC/C(C)=N/Nc1nc(-c2cc3cccc(OC)c3oc2=O)cs1	3	-1	103	7	-1	.	.
COc1ccc(NC(=O)c2cccc(S(=O)(=O)N3CCc4ccccc43)c2)cn1	46*	45*	113	-12	24	41*	40*
Cn1cc(C(=O)Nc2ccc(C#N)cc2)c2ccccc2c1=O	16	-16	96	12	18	.	.
O=[N+]([O-])c1ccc(/C=N/n2cnc3ccccc32)s1	49*	79*	96	6	40	57*	90*
N/C(=N\OC(=O)CCCOc1ccc(Cl)cc1Cl)c1ccncc1	54*	43*	108	11	6	30*	4
CCOC(=O)c1c(CSc2ccc(CC)cc2)oc2ccc(O)c(CN(C)C)c12	49*	55*	104	27	24	58*	65*
CCOc1cccc2sc(N(CCCN(C)C)C(=O)c3ccc(S(=O)(=O)N4CCc5ccccc5C4)cc3)nc12	45*	42*	101	26	15	23	32*
Cc1ccccc1NC1=NC(=S)N(c2ccccc2)C12CCOC(C)(C)C2 (configuration not stated)	37	37	97	3	30	.	.
Cc1ccccc1CS(=O)(=O)c1nnc([C@H](Cc2ccccc2)NC(=O)OC(C)(C)C)o1	72*	68*	89	24	33	51*	50*
CCCC1(c2ccccc2)NC(=O)N(CC(=O)Nc2cc(S(=O)(=O)N3CCOCC3)ccc2Cl)C1=O (configuration not stated)	6	-1	95	3	5	.	.
O=C(COc1c(F)c(F)c(C(F)(F)F)c(F)c1F)Nc1ccc(N2CCOCC2)c(Cl)c1	58*	43*	107	20	41	45*	34*
COCCOc1ccc(C(F)(F)F)cc1NC(=O)COC(=O)c1cc([N+](=O)[O-])ccc1N1CCOCC1	18	19	106	18	14	.	.
CCCCN(C)CCNC(=O)c1cc2cc3ccc(OC)cc3nc2o1	49*	57*	104	21	38	29*	46*
C=CCc1c(C)nc(C)nc1N/N=C/c1ccc([N+](=O)[O-])cc1	14	-13	106	21	0	.	.
Cc1cccc(-c2nnc3sc(-c4ccccc4C)nn23)c1	55*	41*	146	18	33	66*	44*
Cc1ccccc1NC(=S)c1ccc2ccccc2n1	43*	40*	100	30	44	20	37*
COc1ccc(/C=C/C(=O)c2cc(F)ccc2OC(=O)c2ccccc2)cc1OC	52*	48*	95	14	48	48*	3
Cc1cccc(N2C(=O)CC(Sc3ccccc3C(=O)O)C2=O)c1 (configuration not stated)	49*	41*	97	18	34	46*	15
O=C(COc1ccc2ccccc2c1)Nc1ccc(S(=O)(=O)N2CCCCCC2)cc1	41*	46*	92	1	14	37*	-11
COCn1c(=O)c2c(nc(SC3=NCCS3)n2Cc2ccccc2C)n(COC)c1=O	47*	43*	115	2	40	19	35*
O=C(/C=C/c1cc2ccccc2o1)c1ccccc1O	41*	58*	94	13	48	49*	58*
O=C(c1ccco1)N1CCN(C(=O)c2cc3sccc3n2Cc2ccccc2)CC1	42*	43*	80	-1	47	43*	34*
Clc1ccc(CNc2nc(CN3CCOCC3)nc3scc(-c4ccccc4)c23)cc1	48*	51*	90	14	45	46*	-12
Cc1c(NC(=O)c2ccc(S(=O)(=O)N3CCOCC3)cc2)c(=O)n(-c2ccccc2)n1C	8	-5	79	9	18	.	.
SMILES	tim10-1 inh	TIM10 inh	Yeast superoxide	NLRP3 yeast inh	tim23-1 inh	tim10-1 confirm	TIM10 conf
Cc1ccc(NC(=O)CSc2ccc(-c3ccc(-n4cccn4)cc3)nn2)c(C)c1	-11	-13	104	13	6	.	.
C=CCn1c(SCc2c(F)cccc2Cl)nnc1-c1ccco1	41*	51*	89	9	46	37*	23
Cc1cc(Br)c(Cl)cc1NC(=O)CN1C(=O)C2C3CC(c4ccccc4)C(C3)C2C1=O (configuration not stated)	52*	52*	109	15	35	43*	5
Cc1ccc(-c2csc(-c3c[nH]c4ccccc34)n2)c(C)c1	41*	43*	92	29	41	39*	48*
C/C(=N\NC(=S)NCc1ccccc1)c1ccc(C#N)cc1	5	15	117	3	3	.	.
Cc1cc(C(=O)CN2C(=O)c3ccccc3S2(=O)=O)c(C)n1-c1ccccc1	24	25	103	0	43	.	.
CC1=NN(c2ccccc2)C(=O)/C1=C/c1cccc(C)c1	14	20	91	6	35	.	.
Cc1ccnc2c1ccc1ccccc12	12	-7	122	17	19	.	.
CCC1CCc2sc(C(=O)N(C)CC(=O)Nc3ccc(N4CCOCC4)cc3)cc2C1 (configuration not stated)	7	-71	114	19	-14	.	.
COc1ccc(C(=O)NCCc2ccc(C(F)(F)F)cc2)cc1S(=O)(=O)N1CCOCC1	3	8	94	-1	0	.	.
COc1ccc(-n2cnnc2SCC(=O)NC2CCCCC2)cc1	8	2	102	-2	10	.	.
CC1Cc2ccccc2N1C(=O)CN(C)CC(=O)Nc1cccc(F)c1 (configuration not stated)	21	4	76	5	26	.	.
CC(C)(C)c1ccc(NC(=S)NCc2cccs2)cc1	54*	46*	90	7	45	40*	33*
CC(/C=N/NC(=O)Cc1cccs1)=C\c1ccccc1	-16	-16	103	21	-7	.	.
C=C1CCC[C@]2(C)C[C@H]3OC(=O)C(CNC(C)(CO)CO)[C@H]3CC12 (some centres not stated)	51*	43*	113	-68	44	52*	50*
CC[C@]12c3[nH]c4cc(CCC(=O)N(C)C)ccc4c3CCN1C(=O)[C@@H](CC(=O)NCc1cccc(C(F)(F)F)c1)C[C@@H]2C(=O)N1CCN(C(=O)c2ccco2)CC1	15	-5	102	.	35	.	.
OCc1ncc(-c2ccccc2)s1	11	-25	97	18	22	.	.
Cc1ccc(Nc2ncccc2C(=O)NCc2cccs2)c(C)c1	49*	51*	105	1	36	33*	39*
COc1cc(-c2noc(C)c2C(=O)NCCc2cccs2)cc(OC)c1OC	5	-2	101	6	15	.	.
Cc1ccc(N2C(=O)CC(Sc3ccccc3C(=O)O)C2=O)cc1C (configuration not stated)	42*	43*	98	21	28	47*	40*
Cc1cnc(C(=O)Nc2ccc(C(C)C)cc2)cn1	25	-38	106	13	17	.	.
Cc1cccc(CN2CCc3c([nH]c4ccccc34)C2)c1	33	29	89	-4	22	.	.
CCNC(=S)NNC(=O)c1cc(C)nc2ccccc12	-3	6	95	4	-2	.	.
